Source: PubChem BioAssay
Activity calls are given as the source filed them.

Assays:
[1] = anti-His antibody binders, primary screen, artefact control for SMM control protein annotation, biochemical, small-molecule microarray, 635 nm fluorescence (AID 1128); settings: anti-His Alexa647 antibody binding, higher = more signal;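 also: score merges feature fluorescence with signal-to-noise for each printed compound spot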
[2] = system: Human papillomavirus type 1a E7 protein (residues 1-88); experiment: HPV1a E7 small-molecule binders, primary screen, biochemical, small-molecule microarray, residues 1-88, 635 nm (AID 1129); settings: small-molecule microarray binding, fluorescence 635 nm; higher = more signal
[3] = target: Focal adhesion kinase 1 (Homo sapiens) (UniProt Q05397); experiment: small-molecule microarray binders of FAK, primary screen, biochemical, 635/667 nm fluorescence, BSA, DTT (AID 1130); settings: PTK2 binding, 635 nm fluorescence, higher = more signal;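 also: composite of spot emission at 667 nm and signal to noise over triplicate slides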
[4] = system: Fibrinogen (Alexa647-labelled); experiment: fibrinogen binders on compound microarrays, profiling panel, artefact control for SMM control-protein annotation, biochemical, small-molecule microarray, 635/667 nm fluorescence (AID 1131); settings: fibrinogen-A647 binding fluorescence, higher = more signal;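 also: z-score merges 667 nm fluorescence with per-spot signal-to-noise over triplicate slides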
[5] = target: Follistatin (Homo sapiens) (UniProt P19883); experiment: follistatin binders on small-molecule microarrays, primary screen, biochemical, small-molecule microarray, 635/667 nm fluorescence (AID 1132); settings: FST binding, 635 nm fluorescence, higher = more signal
[6] = target: Fibroblast growth factor 2 (Homo sapiens) (UniProt P09038); experiment: FGF2 binders on small-molecule microarrays, primary screen, biochemical, small-molecule microarray, 635/667 nm fluorescence (AID 1133); settings: small-molecule microarray binding, FGF2, fluorescence 635/667; higher = more signal
[7] = mitochondrial membrane potential change in A549 cells, profiling panel, cell-based, JC-1 fluorescence, basal, 24 h, 100 nL (AID 1138); settings: higher = more signal;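 also: A549 lung adenocarcinoma cells under basal conditions with no added stimulus; test concentration not given here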
Lefty1 = Lefty1 binders on small-molecule microarrays, primary screen, biochemical, small-molecule microarray, 635/667 nm fluorescence (AID 1139); settings: small-molecule microarray binding, fluorescence 635/667; higher = more signal
[8] = system: wheat germ agglutinin (Triticum aestivum), Alexa647-labelled; experiment: wheat germ agglutinin binders on compound microarrays, profiling panel, artefact control for SMM control-protein annotation, biochemical, small-molecule microarray, 635/667 nm fluorescence (AID 1140); settings: WGA-A647 binding, 635 nm fluorescence, higher = more signal;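 also: score merges 667 nm feature emission with signal to noise over triplicate slides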
[9] = target: Luciferin 4-monooxygenase (Photinus pyralis) (UniProt P08659); experiment: firefly luciferase enzyme inhibitors, primary screen, biochemical, luminescence, purified enzyme, 2006 set (AID 1141); settings: SteadyGlo luminescence, 30 min, higher = more signal, called active from +8 up or from −8 down;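 also: cell-free assay with purified firefly luciferase at 100 ng per well in PBS; test concentration not given here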
Luciferin 4-monooxygenase (Photinus pyralis), sequence (P08659 whole entry, looked up): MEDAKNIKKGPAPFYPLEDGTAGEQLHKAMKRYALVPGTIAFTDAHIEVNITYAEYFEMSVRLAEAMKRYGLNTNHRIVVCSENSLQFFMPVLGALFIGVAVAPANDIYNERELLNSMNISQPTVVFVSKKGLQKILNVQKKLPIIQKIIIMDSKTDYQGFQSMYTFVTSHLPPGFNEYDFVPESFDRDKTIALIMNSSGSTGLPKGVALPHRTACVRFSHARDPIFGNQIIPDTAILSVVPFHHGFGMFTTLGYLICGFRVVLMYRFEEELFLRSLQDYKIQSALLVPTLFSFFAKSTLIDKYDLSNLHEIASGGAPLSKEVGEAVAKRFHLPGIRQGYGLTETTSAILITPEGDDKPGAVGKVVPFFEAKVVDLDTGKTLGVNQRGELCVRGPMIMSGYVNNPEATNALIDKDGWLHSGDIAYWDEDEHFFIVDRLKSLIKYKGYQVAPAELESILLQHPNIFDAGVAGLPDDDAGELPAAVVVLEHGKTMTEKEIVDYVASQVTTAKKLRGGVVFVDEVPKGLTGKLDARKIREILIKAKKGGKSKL

Follistatin (Homo sapiens), sequence (P19883 whole entry, looked up): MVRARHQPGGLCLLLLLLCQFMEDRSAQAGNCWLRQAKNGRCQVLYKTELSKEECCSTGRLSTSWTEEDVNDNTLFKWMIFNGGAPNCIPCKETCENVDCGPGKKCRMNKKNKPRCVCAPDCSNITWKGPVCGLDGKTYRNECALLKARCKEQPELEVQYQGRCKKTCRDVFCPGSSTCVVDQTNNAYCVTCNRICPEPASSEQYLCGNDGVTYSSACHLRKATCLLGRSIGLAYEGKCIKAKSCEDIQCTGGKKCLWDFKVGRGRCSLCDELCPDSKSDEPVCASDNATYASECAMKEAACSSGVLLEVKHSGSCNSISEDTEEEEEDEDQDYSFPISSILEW
Focal adhesion kinase 1 (Homo sapiens), sequence (Q05397 whole entry, looked up): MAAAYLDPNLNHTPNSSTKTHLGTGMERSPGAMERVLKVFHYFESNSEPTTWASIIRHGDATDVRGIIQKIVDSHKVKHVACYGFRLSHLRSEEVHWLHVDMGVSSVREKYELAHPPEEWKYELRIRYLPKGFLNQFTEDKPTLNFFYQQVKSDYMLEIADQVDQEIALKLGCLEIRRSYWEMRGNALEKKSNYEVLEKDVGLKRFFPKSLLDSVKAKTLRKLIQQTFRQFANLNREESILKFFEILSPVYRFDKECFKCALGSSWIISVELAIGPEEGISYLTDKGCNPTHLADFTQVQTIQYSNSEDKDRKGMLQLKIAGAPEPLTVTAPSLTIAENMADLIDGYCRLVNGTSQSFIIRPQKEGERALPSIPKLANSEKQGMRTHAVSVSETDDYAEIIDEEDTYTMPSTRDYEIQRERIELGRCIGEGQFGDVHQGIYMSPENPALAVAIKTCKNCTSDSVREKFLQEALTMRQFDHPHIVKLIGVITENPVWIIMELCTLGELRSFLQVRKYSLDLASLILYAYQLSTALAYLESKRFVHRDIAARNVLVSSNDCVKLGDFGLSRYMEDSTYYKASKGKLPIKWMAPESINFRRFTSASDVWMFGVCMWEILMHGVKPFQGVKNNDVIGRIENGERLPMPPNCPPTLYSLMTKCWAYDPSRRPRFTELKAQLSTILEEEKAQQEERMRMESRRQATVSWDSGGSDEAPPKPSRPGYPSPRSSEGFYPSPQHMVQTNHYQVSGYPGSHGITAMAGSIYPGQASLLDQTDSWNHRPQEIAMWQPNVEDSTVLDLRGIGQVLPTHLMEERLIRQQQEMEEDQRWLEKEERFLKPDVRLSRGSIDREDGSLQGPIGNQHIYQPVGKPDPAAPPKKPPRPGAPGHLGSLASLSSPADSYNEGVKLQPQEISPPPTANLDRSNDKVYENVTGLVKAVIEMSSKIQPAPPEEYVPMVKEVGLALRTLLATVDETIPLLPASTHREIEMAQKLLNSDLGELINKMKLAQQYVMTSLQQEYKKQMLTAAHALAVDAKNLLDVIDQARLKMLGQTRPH
Fibroblast growth factor 2 (Homo sapiens), sequence (P09038 whole entry, looked up): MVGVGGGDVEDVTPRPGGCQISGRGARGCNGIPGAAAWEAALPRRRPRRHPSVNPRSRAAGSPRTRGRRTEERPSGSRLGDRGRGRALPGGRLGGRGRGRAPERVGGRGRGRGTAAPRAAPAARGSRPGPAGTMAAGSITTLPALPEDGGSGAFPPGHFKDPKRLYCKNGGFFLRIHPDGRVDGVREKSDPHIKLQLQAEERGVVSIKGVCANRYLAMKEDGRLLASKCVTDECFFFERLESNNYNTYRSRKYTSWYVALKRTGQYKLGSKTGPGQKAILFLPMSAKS

SMILES | composite z-score [1] | composite z-score [2] | composite z-score [3] | composite z-score [4] | composite z-score [5] | composite z-score [6] | z-score [7] | composite z-score (Lefty1) | composite z-score [8] | z-score [9]
O=C1O[C@@H](c2ccccc2)[C@@H](c2ccccc2)N2[C@@H](c3ccc(O)cc3)[C@]3(C(=O)Nc4ccc(C#CCCO)cc43)[C@@H](C(=O)N3CCCCCCC3)[C@H]12 | 2.27 | 1.24 | 0.724 | 0.952 | 1.42 | 0.94 | -0.158 | 1.26 | 1.21 | 0.0848 (inactive)
COc1ccc([Si](C)(C)[C@@H]2[C@@H](CCn3cc([C@H](O)c4ccccc4)nn3)O[C@]3(C(=O)N(C)c4ccccc43)[C@H]2C)cc1 | 0.214 | 0.991 | 0.227 | -0.892 | 0.0274 | 0.283 | -0.0374 | 0.57 | 0.0783 | 0.431 (inactive)
CC[C@@H]1C=C(C(=O)O)[C@H](c2ccc(C(C)C)cc2)N1S(=O)(=O)c1ccc(C)cc1 | 2.08 | 1.21 | 1.17 | 1.03 | 0.919 | 0.52 | -1.25 | 0.0565 | 1.35 | 0.734 (inactive)
CN(C)CCCCNC(=O)[C@@H]1C[C@@H]2C(=O)N[C@@H](CCCCN)C(=O)N2[C@@H]1c1cccc(OCCO)c1 | 0.117 | -0.229 | -0.815 | -0.581 | -0.029 | 0.554 | -0.872 | -0.382 | -0.13 | 0.654 (inactive)
C=C(CCCC)/C(=C/C[C@H](OC(C)=O)c1ccc(CO)o1)c1cc(C(=O)OC)ccc1OC | 0.683 | 0.596 | 0.0945 | 0.579 | 1.29 | 0.708 | -0.925 | 1.42 | 0.789 | -1.45 (inactive)
O=c1cccc(-c2ccccc2)o1 | -0.192 | -0.377 | 0.192 | -0.468 | 0.145 | -0.417 | 0.103 | -0.57 | 0.143 | 0.616 (inactive)
O=C(NCc1ccccc1)[C@@H]1c2ccccc2C(=O)N(C2CCCCC2)[C@H]1c1ccc(CO)cc1 | 0.61 | 1.01 | 0.405 | -0.0594 | 1.29 | 0.487 | 2.15 | 0.917 | 0.803 | -0.441 (inactive)
CCOC(=O)C1=C[C@@H](C(C)(C)C)N(S(=O)(=O)c2ccc(C)cc2)[C@H]1c1ccc(Cl)c(Cl)c1 | 0.978 | 1.21 | 0.606 | 0.968 | 0.654 | 0.202 | 3.07 | 0.495 | 0.945 | 1.34 (inactive)
CC(c1ccccc1)C(O)C1C=CC2C(=O)N(c3ccccc3)C(=O)C2N1Nc1ccccc1F (stereo not given) | 1.35 | 1.2 | 0.583 | 0.994 | 0.473 | -0.645 | -0.673 | 0.226 | 0.439 | 1.94 (inactive)
O=[N+]([O-])c1ccc(C[n+]2ccc(CCCO)cc2)o1 | -0.0383 | 1.07 | 1.08 | 0.752 | 1.4 | 1.77 | -0.506 | 0.73 | 0.226 | -0.868 (inactive)
C=C(CCCC)C(=O)CC[C@H](OC(=O)c1ccccc1-c1ccccc1C(=O)O)c1ccc(CO)o1 | 1.22 | 1.22 | -0.116 | 0.954 | 1.1 | 0.905 | -0.541 | 1.57 | 1.14 | -1.96 (inactive)
O[C@@H](Cc1ccccc1)[C@@H](/C=C/c1ccccc1)NCc1ccccc1Br | -0.538 | -0.85 | -0.716 | -0.354 | -1.19 | -1.14 | 0.772 | -1.64 | 0.217 | 0.284 (inactive)
COc1cc2c(cc1O)C(c1ccc(CN3CCCC3)cc1)N(Cc1sc3ccccc3c1Cl)CC2 (stereo not given) | 0.423 | -0.18 | 0.0344 | 0.455 | 1.03 | 1.17 | -0.763 | 0.501 | 0.421 | 1.14 (inactive)
Cc1ccc(S[C@]2(C(=O)NCCCN(C)C)CC(=O)N(C(C)C)[C@@H]2c2ccc(CO)cc2I)cc1 | -0.537 | -0.393 | 0.225 | -0.952 | 0.296 | -1.01 | 1.97 | 0.0228 | -0.19 | 0.216 (inactive)
O=C1O[C@H](c2ccccc2)[C@H](c2ccccc2)N2[C@H]1[C@@H](C(=O)NC[C@H](O)c1ccccc1)[C@]1(C(=O)Nc3ccc(C#CC4(O)CCCCCC4)cc31)[C@H]2c1ccccc1OCCO | 1.26 | 1.19 | 0.412 | 0.494 | 1.26 | 1.54 | -1.24 | 0.586 | 0.794 | 0.361 (inactive)
O=C1NC(=O)C2C1C=CC(C(O)c1cccs1)N2Nc1ccccn1 (stereo not given) | 1.23 | 0.532 | -0.374 | 0.725 | 0.131 | 0.0343 | 0.543 | 0.0773 | -0.0456 | -1.68 (inactive)
CN(C)CCCC[C@@H]1NC(=O)[C@@H]2C[C@H](C(=O)NCCCCCN)[C@H](c3ccc(O)cc3)N2C1=O | 0.637 | 0.732 | 0.91 | 0.502 | -0.126 | -0.585 | 0.393 | -0.318 | 1.09 | -0.806 (inactive)
C=CCN1Cc2ccccc2C[C@@]2(COC(c3ccc(OCCCO)cc3)=N2)C1=O | 0.131 | 1.2 | 0.92 | 0.526 | 1.15 | 0.788 | 1.67 | 0.374 | 0.41 | -1.62 (inactive)
[N-]=[N+]=Nc1ccccc1[C@@H]1OC(c2ccc(OCCCO)cc2)=N[C@]1(CCS(=O)(=O)c1ccccc1)C(=O)N1CCCCC1 | 2.13 | 1.23 | 0.539 | 0.998 | 1.29 | 0.234 | -0.0343 | -0.0697 | 1.42 | -9.85 (active)
O=C1OCC=C[C@H]2OC34C=CCN(CCN5CCOCC5)C(=O)[C@H]3N(CCCCCCO)C(=O)[C@@H]4[C@@H]12 (stereo not given in full) | 3.21 | -0.206 | -0.0142 | -0.469 | 0.277 | -0.131 | 0.582 | 0.659 | -0.0261 | -0.689 (inactive)
CN(C)CCCC[C@@H]1NC(=O)[C@@H]2C[C@H](C(=O)NCCCCCCN)[C@H](c3ccc(O)cc3)N2C1=O | 0.297 | 1.19 | 1.55 | 0.763 | 1.35 | 0.787 | -0.729 | 0.829 | 0.998 | 0.37 (inactive)
C=CCC(OC(C)=O)[C@@H]1[C@@H](N(Cc2ccc(-c3ccccc3)cc2)C(=O)c2ccc(C)cc2)c2cc(OCCCO)ccc2N1C(=O)Cc1ccc(OC)cc1 (stereo not given in full) | -0.109 | -0.33 | -0.026 | 0.386 | 0.534 | -0.177 | 1.85 | 0.0835 | 0.115 | -1.58 (inactive)
CCCCCCC#C[Si](O[C@H](c1ccccc1)c1cn([C@H](C)c2ccccc2)nn1)(C(C)C)C(C)C | 0.475 | 0.386 | -0.159 | 0.574 | 0.441 | 0.555 | 3.27 | 0.547 | 0.144 | 0.425 (inactive)
CO[C@H]1O[C@H](CO)[C@@H](OC(=O)Nc2cccc(F)c2)[C@H](OC(=O)Nc2ccccc2-c2ccccc2)[C@@H]1OC(=O)Nc1ccccc1-c1ccccc1 | 1.61 | 1.25 | 0.797 | 1 | 1.09 | 0.205 | -1.16 | 0.102 | 1.11 | 0.923 (inactive)
[N-]=[N+]=NCc1ccccc1C[C@]1(C(N)=O)N=C(c2ccc(OCCCO)cc2)O[C@H]1c1ccccc1N=[N+]=[N-] | 2.21 | 1.19 | 0.394 | 0.751 | 0.847 | -0.386 | -0.542 | 0.0874 | 1.03 | -10.3 (active)
O=C1C2C=CC(C(O)c3ccc(Br)cc3)N(n3cnnc3)C2C(=O)N1Cc1ccccc1 (stereo not given) | 0.648 | 1.16 | 0.407 | 0.974 | 0.722 | 0.298 | -0.901 | 0.425 | 1.15 | 1.66 (inactive)
COc1ccc(C(=O)Nc2cccc(CN3C(=O)[C@@]4(O[C@@H](CCn5cc([C@H](O)c6ccccc6)nn5)[C@H]([Si](C)(C)c5ccc(OC)cc5)[C@H]4C)c4ccccc43)c2)cc1 | 0.669 | 0.138 | 0.638 | 0.528 | 1.19 | 0.612 | -0.175 | 1.01 | 0.443 | 0.39 (inactive)
COCC1C2CC[C@H]3C(OCc4ccc(F)cc4C(F)(F)F)OC[C@]4(C)[C@H]3C2=C(CN4C(=O)OC(C)(C)C)[C@H](C)C1COC (stereo not given in full) | 0.976 | 1.18 | 0.475 | 0.764 | 0.342 | -0.593 | 1.52 | -0.348 | 1.14 | 0.248 (inactive)
